{"source": "PubChem BioAssay AID1508622", "about": "(National Center for Advancing Translational Sciences (NCATS), 2021)", "note": "Values without a mark were called inactive. The source made the active and inactive calls. Calls come from the whole dose curve; as a rule, active = well fitted activation curve with a large enough effect; inconclusive = small, poorly fitted or top-dose-only effect; inactive = no such curve, though single readings can be large or run the other way. Potency is the fitted concentration of half-maximal effect.", "data": [{"assay": "Confirmatory qHTS for Identification of Small Molecule Activators of Huntingtin-Antisense Promoter Activity", "conditions": "HEK293 HTT-AS promoter firefly luciferase reporter, 24 h; series mostly up to 57.5 µM; activity change, positive = activation: at the top concentration", "in_short": "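HEK293 luciferase reporter cells, 2,500/well, cultured 24 h, then exposed to compounds at up to 57.5 uM final for 24 h at 37C. Firefly luciferase luminescence read; normalized to vehicle (0%) and zero RLU (-100%).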", "units": {"activity change, positive = activation": "%"}, "values": [{"smiles": "CCOc1ccc(NS(=O)(=O)c2ccc(-c3cc(C)no3)s2)cc1", "activity change, positive = activation": -28.6}, {"smiles": "Cc1ccccc1NC(=O)c1c(NC(=O)C(F)(F)F)sc2c1CCCCC2", "activity change, positive = activation": -91.3}, {"smiles": "CC(C)(C)C(=O)NCCc1nc2ccccc2n1CCCCOc1ccc(Cl)cc1", "activity change, positive = activation": -34.8}, {"smiles": "Cc1ccc(CCNC(=O)C2CCN(c3nnc(-n4cccc4CNc4ccc(C)cc4)s3)CC2)cc1", "activity change, positive = activation": -36.5}, {"smiles": "Cc1cc(C)c(/C=C/c2onc(C)c2S(=O)(=O)N2CCC(C(=O)NCc3ccco3)CC2)c(C)c1", "activity change, positive = activation": -29.2}, {"smiles": "O=C(C1CCC1)N1CCCc2cc(S(=O)(=O)N3CCN(c4ccccc4)CC3)ccc21", "activity change, positive = activation": -40.8}, {"smiles": "Cc1ccc(S(=O)(=O)C(CNC(=O)C(=O)NCCc2ccc(F)cc2)c2cccs2)cc1", "note": "(centres undefined)", "activity change, positive = activation": -32.4}, {"smiles": "CCCCCN1C(C(=O)c2ccccc2)=C(OC(=O)CC)c2ccccc2S1(=O)=O", "activity change, positive = activation": -42.2}, {"smiles": "Cc1cc(SCC(=O)Nc2nsc(-c3ccc(C(C)(C)C)cc3)n2)nc2ccccc12", "Potency": "2.69 µM (active)"}, {"smiles": "CCOC(=O)C1CCC(CN(Cc2ccccc2)S(=O)(=O)c2ccc(Cl)cc2)CC1", "note": "(centres undefined)", "activity change, positive = activation": -34}, {"smiles": "CCCCOc1ccc(C(=O)Nc2ccc3c(c2)CCCN3S(=O)(=O)c2ccc(C)cc2)cc1", "activity change, positive = activation": -62.3}, {"smiles": "O=C(CN1CCCN(S(=O)(=O)c2ccc(Br)cc2)CC1)Nc1cccc(C(F)(F)F)c1", "activity change, positive = activation": -31.7}, {"smiles": "CCOc1cccc(NC(=O)c2ccc(F)c(S(=O)(=O)N(CC)c3cccc(C)c3)c2)c1", "activity change, positive = activation": -18.6}, {"smiles": "Cc1ccc(Nc2ccc(N3CCN(C(=O)c4ccc([N+](=O)[O-])cc4Cl)CC3)nn2)cc1", "activity change, positive = activation": -30}, {"smiles": "COc1ccc(C(C)n2c(C)c3c(C)nnc(C)c3c2C)cc1", "note": "(centres undefined)", "activity change, positive = activation": -16.4}, {"smiles": "COc1ccc(-c2nc(CSCC(=O)N3CCN(c4cc(Cl)ccc4C)CC3)c(C)o2)cc1", "activity change, positive = activation": -93.9}, {"smiles": "CCN(CC)CCOc1ccc(C(=C(Cl)c2ccccc2)c2ccccc2)cc1", "activity change, positive = activation": -7.48}, {"smiles": "CCC1=C(c2ccc(C)cc2)S(=O)(=O)N=C1N1CCC(C(=O)NCCc2ccc(Cl)cc2)CC1", "activity change, positive = activation": -68.7}, {"smiles": "COc1ccccc1NC(=O)CSc1oc(-c2ccccc2)nc1S(=O)(=O)c1ccccc1", "activity change, positive = activation": -21.1}, {"smiles": "COc1ccc(S(=O)(=O)c2cc3cc(C(C)(C)C)cc(O)c3oc2=O)cc1", "activity change, positive = activation": -42.7}, {"smiles": "CCc1ccc(NC(=O)c2ccc3oc(=O)n(Cc4ccccc4)c3c2)cc1", "activity change, positive = activation": -41.5}, {"smiles": "CCCN(C(=O)CCc1nc(-c2ccc(C)cc2)no1)c1ccc(OCC)cc1", "activity change, positive = activation": -22}, {"smiles": "COc1ccc(CNC(=O)c2cccc(N3CCCS3(=O)=O)c2)cc1OC", "activity change, positive = activation": -95.9}, {"smiles": "COc1ccccc1N1CCN(C(CNC(=O)C(=O)NCc2ccc(C)cc2)c2cccnc2)CC1", "note": "(centres undefined)", "activity change, positive = activation": -81.1}, {"smiles": "COc1ccc(N(CC(=O)N2CCN(c3cccc(C)c3C)CC2)S(=O)(=O)c2c(C)noc2C)cc1", "activity change, positive = activation": -28.1}, {"smiles": "Cc1nnc(N2CCN(c3cccc(C(F)(F)F)c3)CC2)c2c1nnn2Cc1ccccc1", "activity change, positive = activation": -69}, {"smiles": "N#Cc1ccccc1S(=O)(=O)N1CCC(Oc2ccc(-n3cnnn3)cc2)CC1", "activity change, positive = activation": -83.7}, {"smiles": "CCOc1ccc(CCNC(=O)c2sc3ncccc3c2-n2c(C)ccc2C)cc1", "activity change, positive = activation": -65.6}, {"smiles": "CCc1c(C)sc2c1CCN(C(=O)Nc1ccc(F)c(Cl)c1)C2c1ccc(F)cc1", "note": "(centres undefined)", "activity change, positive = activation": -76.5}, {"smiles": "CCOC(=O)c1cc(C)n(CC2CCC(C(=O)Nc3ccc(Cl)cc3)CC2)c1C", "note": "(centres undefined)", "activity change, positive = activation": -95.2}, {"smiles": "Cc1ccc(C)c(-n2nnc(C(=O)Nc3ccc(Br)cc3)c2C)c1", "activity change, positive = activation": -81.3}, {"smiles": "CCc1c(C)sc2c1CCN(Cc1ccc(F)cc1)C2c1ccccc1", "note": "(centres undefined)", "activity change, positive = activation": -9.25}, {"smiles": "O=C(O)c1cc(-n2c(/C=C\\c3ccc(F)cc3)nc3ccccc3c2=O)ccc1Cl", "activity change, positive = activation": 19.3}, {"smiles": "O=C(CCc1cn(Cc2ccc(F)cc2)c2ccccc12)NC1CCCCC1", "activity change, positive = activation": -18.1}, {"smiles": "COc1ccc(C(=O)N2CCC(c3nc4ccccc4s3)CC2)cc1Cl", "activity change, positive = activation": -92.9}, {"smiles": "Cc1ccc(Cl)cc1N1CCN(C(=O)CCS(=O)(=O)c2ccc3c(c2)oc(=O)n3C)CC1", "activity change, positive = activation": -41.9}, {"smiles": "CCCCN(C)C(=O)C1CCCN(c2ncnc3onc(C)c23)C1", "note": "(centres undefined)", "activity change, positive = activation": -94.4}, {"smiles": "Cc1cc(C)c(S(=O)(=O)NCCc2sc3nc(-c4ccc(F)cc4)nn3c2C)c(C)c1", "activity change, positive = activation": -92.7}, {"smiles": "COc1ccc(CN2CCc3c(c(=O)n4ncc(C(=O)N5CCN(c6ccccc6OC)CC5)c4n3C)C2)cc1", "activity change, positive = activation": -64.1}]}]}
